# Assay results taken from PubChem BioAssay AID504582 (Broad Institute, 2011).
# About 2,300 (0.68%) of roughly 340,000 compounds were called active. No stated cut-off is given here; in the data, active means growth rescue above about 28% (passing the limit was not always enough); inconclusive means no clear call, values can overlap the other calls. Only a selection was taken, and actives are over-represented in it overall.
# Assay: rescue of yeast from PfHsp40 toxicity, primary screen, S. cerevisiae, ATP luminescence (AID 504582);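 further: yeast W303a lacking pdr1 and pdr3 grown in galactose medium; growth measured after three days at 30 °C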
# Conditions: S. cerevisiae expressing PfHsp40, growth rescue, at 12.5 µM, active compounds read high
row,SMILES,growth rescue
1,O=C(CCc1nnc2ccc(NCCCN3CCCC3=O)nn12)NCc1ccccc1Cl,-0.483% (inactive)
2,Cc1ccc2c(c1)C(c1ccccc1)N(C(=O)c1ccc(F)cc1)CC(=O)N2 (centres undefined),0.27% (inactive)
3,Cc1ccccc1Nc1c([N+](=O)[O-])ccc2nonc12,-0.179% (inactive)
4,N#Cc1ccc(C(=O)OCC(=O)NC(=O)NC2CCCCC2)cc1,0.27% (inactive)
5,CC(C)CN(CC(C)C)C(=O)CN1c2cccc3cccc(c23)S1(=O)=O,29.2% (active)
6,NS(=O)(=O)c1ccc(CNC(=S)NC(=O)c2ccco2)cc1,0.284% (inactive)
7,CSCCC(NC(=O)c1ccccc1)C(=O)N1CCN(Cc2ccc(Cl)cc2)CC1 (centres undefined),0.474% (inactive)
8,Cc1cc(N=Nc2ccc3ccccc3c2)ccc1O,91.3% (active)
9,C#CCNc1nc(C(C)C)nc2c1nnn2Cc1ccccc1F,-0.851% (inactive)
10,Cc1cc(C)cc(OCC(=O)NNC(=O)c2cc3ccccc3oc2=O)c1,-1.97% (inactive)
11,COc1cccc(C(O)c2nc3ccccc3n2C)c1 (centres undefined),-0.645% (inactive)
12,S=C(NCCC1=CCCCC1)Nc1ccccc1,9.46% (inactive)
13,CCOC(=O)C(C)Oc1cccc2c(=O)n(CC(=O)NCCc3ccc(OC)c(OC)c3)ccc12 (centres undefined),0.594% (inactive)
14,COc1ccc2c(c1)CCc1c(C(=O)N3CCCC3)noc1-2,0.772% (inactive)
15,COCCN1C(=O)C(=O)/C(=C(/O)c2ccc(S(=O)(=O)N3CCOCC3)cc2)C1c1ccc(O)c(OC)c1 (centres undefined),-0.794% (inactive)
16,S=C(NCCCc1ccccc1)Nc1ccc(Br)cc1,263% (active)
17,CC(=O)c1ccc(NC(=O)c2ccc(-n3cncn3)c([N+](=O)[O-])c2)cc1,0.873% (inactive)
18,NC(=O)NC(=O)CSc1nc2cc([N+](=O)[O-])ccc2n1-c1cccc(C(F)(F)F)c1,0.555% (inactive)
19,CCC(=O)Nc1nc(C)c(C(=O)Nc2cccc(Cl)c2)s1,68.4% (active)
20,O=C(CN1CCCC1)Nc1sc2c(c1C(=O)Nc1ccccc1)CCCC2,0.179% (inactive)
21,Cc1cc(C)cc(N)c1,-0.449% (inactive)
22,O=C(Nc1ccc2sc3ccccc3c(=O)c2c1)c1ccccc1Cl,-0.178% (inactive)
23,CC1CCCN(CC(O)COCc2ccccc2)C1 (centres undefined),-0.272% (inactive)
24,Cc1ccc(N2C(=O)C3N=NN(CC(=O)N4N=C(c5cccc6ccccc56)CC4c4ccccc4)C3C2=O)cc1 (centres undefined),-1.11% (inactive)

row,SMILES,growth rescue
1,O=c1oc2ccccc2cc1-c1csc(Nc2ccc(O)cc2)n1,77.4% (active)
2,COc1ccc(S(=O)(=O)n2nc(C)c(S(=O)(=O)N3CCOCC3)c2C)cc1,0.381% (inactive)
3,CN(C)CC(O)COc1ccc(C(C)(C)c2ccc(OCC(O)CN(C)C)cc2)cc1 (centres undefined),26.9% (active)
4,Brc1ccc(-c2n(-c3ccccn3)c3ccccc3[n+]2-c2ccccn2)cc1,0.665% (inactive)
5,COc1ccc(/C=C(\C#N)C(=O)NCCCn2ccnc2)cc1,-0.489% (inactive)
6,CCOC(=O)Nc1ccc2c(c1)N(C(=O)CCCl)c1ccccc1[S@]2=O,1.15% (inactive)
7,O=C(N[C@@H](Cc1c[nH]c2ccccc12)C(=O)O)OCC1c2ccccc2-c2ccccc21,-1.08% (inactive)
8,Cc1ccoc1C(=O)Nc1cccc(Oc2ccccc2)c1,372% (active)
9,O=S(=O)(c1ccc(OCC(O)CN2CCN(c3ccccc3Cl)CC2)cc1)N1CCOCC1 (centres undefined),2.31% (inactive)
10,CCC(=O)N1CCN(c2ccccc2NC(=O)COc2cccc(C)c2C)CC1,2.68% (inactive)
11,FC(F)(F)c1ccnc(Oc2ccc(C3=NCCS3)cc2)c1,4.54% (inactive)
12,COc1cc(C(=O)OCC(=O)NC23CC4CC(CC(C4)C2)C3)cc(OC)c1OC,0.746% (inactive)
13,Cc1ccc2c(c1)N(CC(=O)N1CCOCC1)C(=O)CO2,-0.417% (inactive)
14,Cc1cccc(N2C(=O)c3ccc(C(=O)Nc4cccc(C(=O)O)c4)cc3C2=O)c1,-0.247% (inactive)
15,CSc1ncccc1C(=O)NCc1ccccc1Cl,1.68% (inactive)
16,Cc1csc(NC(=S)Nc2cccc(Cl)c2)n1,118% (active)
17,COc1ccc(NCCc2ccccn2)cc1,-0.895% (inactive)
18,Cc1ccccc1NC(=O)C1CCCN(C(=O)NCc2ccccc2)C1 (centres undefined),-1.16% (inactive)
19,COC(=O)[C@@H]1C[C@@]2(O)[C@H](O)[C@H](O)[C@H](O)C[C@H]2N1Cc1ccc(C(C)(C)C)cc1,29% (active)
20,CC(=O)c1ccc(S(=O)(=O)Nc2ccc(C(=O)NCC(c3ccccc3)N(C)C)cc2)cc1 (centres undefined),0.039% (inactive)
21,Cc1cc(Nc2cccc(C)c2C)n2ncnc2n1,-0.558% (inactive)
22,O=C(/C=C/c1ccccc1)Oc1coc(CSc2ncccn2)cc1=O,1.58% (inactive)
23,Cn1cccc1/C=N/NC(=O)c1ccc(OC(F)(F)C(F)F)cc1,-1.34% (inactive)
24,CCc1ccc(NC(=O)NC(C)c2ccc3c(c2)OCO3)cc1 (centres undefined),1.14% (inactive)

row,SMILES,growth rescue
1,O=C1c2ccccc2C2=Nc3ccccc3SC(c3ccccc3F)C12 (centres undefined),152% (active)
2,S=C(Nc1ccc(Br)cc1)NC1CCN(Cc2ccccc2)CC1,1.33% (inactive)
3,O=C(/C=N/O)Nc1ccccc1,-1.81% (inactive)
4,CC1(C)CC(=O)c2c(n(S(=O)(=O)c3ccccc3)c3ccc(NS(=O)(=O)c4ccccc4)cc23)C1,-0.451% (inactive)
5,COc1ccc(NC(=O)CSc2nc3ccccc3c(=O)n2C)cc1,-2.46% (inactive)
6,CCc1ccccc1NC(=O)CSc1nnc(-c2ccncc2)o1,-0.233% (inactive)
7,COc1ccc(C(=O)Nc2sc(C)c(C)c2CN2CCOCC2)cc1,0.992% (inactive)
8,O=C(NCCc1ccccc1)Oc1ccc(Cl)cc1,-0.082% (inactive)
9,Cc1[nH]c2c(C(=O)N3CCCC(CCC(=O)NCc4ccccc4F)C3)cccc2c1C (centres undefined),1.34% (inactive)
10,O=C(c1cn(-c2ccccc2)nc1-c1cccnc1)N1CCN(S(=O)(=O)c2ccccc2F)CC1,-0.533% (inactive)
11,Oc1c(CN2CCCC2)cc(COCc2ccccc2)c2cccnc12,281% (active)
12,COc1ccccc1C(=O)NCC(=O)OCC(=O)Nc1nnc(-c2ccccc2)o1,-1.88% (inactive)
13,S=c1[nH]nc(-c2ccco2)n1/N=C/c1ccc(Br)s1,152% (active)
14,O=C1/C(=C/c2coc3ccc(O)cc3c2=O)SC(=S)N1c1ccccc1,-0.334% (inactive)
15,COc1ccccc1NC(=S)N1CCN(C(c2ccccc2)c2ccccc2)CC1,-0.67% (inactive)
16,COc1ccccc1C(=O)NN1C(=O)C2C3C=CC(O3)C2C1=O (centres undefined),0.742% (inactive)
17,O=C(NNC(=O)c1cc(S(=O)(=O)N2CCCCC2)ccc1Cl)c1ccccc1O,91.7% (active)
18,CCc1ccc(NC(=O)c2ccc(Cn3cc([N+](=O)[O-])cn3)cc2)cc1,-0.255% (inactive)
19,COc1ccc(OC)c(C(=O)c2ccc(C(=O)N3CCN(Cc4csc(C)n4)CC3)cc2)c1,-1.18% (inactive)
20,O=C(NCCCCO)C(F)(F)C(F)(F)C(F)(F)C(=O)NCCCCO,-1.94% (inactive)
21,COc1ccc(C(=O)NC(=S)NC2CCCCC2)cc1,0.972% (inactive)
22,CN(C(=O)c1ccc(NC(=O)Cc2cccc(NC(=O)C3CCN(C(=O)c4ccccc4)CC3)c2)cc1)C1CC1,-0.0305% (inactive)
23,COc1cc(C=NNC(=O)c2cccnc2)ccc1OC(=O)c1ccccc1F,1.77% (inactive)
24,CCCNC(=O)CCc1c(C)nc2c(c(C)nn2-c2ccc(C)cc2)c1C,1.12% (inactive)

row,SMILES,growth rescue
1,O=C(CSC1CC(=O)N(CCc2ccccc2)C1=O)Nc1ccc(Cl)cc1 (centres undefined),0.11% (inactive)
2,COc1ccc(C(=O)NC2CC2)cc1OC1CCN(Cc2cnn(C)c2)CC1,-0.458% (inactive)
3,COc1cc(/C=N/O)cc(Br)c1OS(=O)(=O)c1ccc(C)cc1,-0.295% (inactive)
4,COc1ccc(CNC(=O)C2CCN(C(=O)c3ccco3)CC2)cc1,0.344% (inactive)
5,Cc1ccc(S(=O)(=O)NCC(=O)N(CC(=O)NC(C)(C)C)Cc2cccs2)cc1,-1.96% (inactive)
6,O=S(=O)(NC1CC1)c1ccc(Cl)cc1,-0.92% (inactive)
7,Cn1c(CCc2ccccc2)nnc1SCC(N)=O,0.061% (inactive)
8,CCOC(=O)c1ccc(N2C(=O)CC(N3CCN(C(=O)c4ccccc4)CC3)C2=O)cc1 (centres undefined),53.1% (active)
9,COc1ccc(CCNc2nc(C)cc(C)n2)cc1OC,0.933% (inactive)
10,CC12CCC(=O)N1C(C(=O)NCCN1C(=O)S/C(=C\c3ccccc3F)C1=O)CS2 (centres undefined),-1.34% (inactive)
11,Cn1c(=O)n(C)c2cc(CNc3ccc(N4CCOCC4)c(C(=O)O)c3)ccc21,-0.489% (inactive)
12,Oc1ccc2ccccc2c1N=Nc1nccs1,118% (active)
13,CCCc1ccc(OCC(=O)NNC(=S)NC(=O)c2ccco2)cc1,58% (active)
14,CC(C)(C)c1ccc(Oc2ccc(N)cc2)cc1,346% (active)
15,COC(=O)Cn1cnc2scc(-c3ccc(C)c(C)c3)c2c1=O,151% (active)
16,COc1cccc(CNC(=O)C2CCCN(S(=O)(=O)N3CC(C)CC(C)C3)C2)c1 (centres undefined),0.206% (inactive)
17,CCNC(=O)N1CCCC(C(=O)c2ccc(-c3ccccc3)cc2)C1 (centres undefined),173% (active)
18,CCCCNc1nc2c(c(=O)n(C)c(=O)n2C)n1Cc1cccc(OC)c1,0.511% (inactive)
19,Nc1ccccc1SC(C[N+](=O)[O-])c1ccccc1 (centres undefined),33.7% (active)
20,CCCCOC(=O)c1ccc(N2C(=O)CC(N3CCN(C/C=C/c4ccccc4)CC3)C2=O)cc1 (centres undefined),0.282% (inactive)
21,COC(=O)C1=C(NC(=O)C(C)(C)C)CCS1,-1.07% (inactive)
22,CCOC(=O)CNC(=O)CSc1ncccc1-c1nc2ccccc2[nH]1,0.257% (inactive)
